Bim-Mcl-1 – human Bim-Mcl-1 interaction inhibition. Bead-based flow cytometry, Bim peptide-Mcl-1 binding. inhibition, % at 10 µM. Q07820. AID 1009. actives 0.1% (n = 190,000); in the data active means inhibition above about 40%;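 further: 0% = no compound tracer wells and 100% = peptide blocker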
Target sequence (Q07820 whole entry, looked up): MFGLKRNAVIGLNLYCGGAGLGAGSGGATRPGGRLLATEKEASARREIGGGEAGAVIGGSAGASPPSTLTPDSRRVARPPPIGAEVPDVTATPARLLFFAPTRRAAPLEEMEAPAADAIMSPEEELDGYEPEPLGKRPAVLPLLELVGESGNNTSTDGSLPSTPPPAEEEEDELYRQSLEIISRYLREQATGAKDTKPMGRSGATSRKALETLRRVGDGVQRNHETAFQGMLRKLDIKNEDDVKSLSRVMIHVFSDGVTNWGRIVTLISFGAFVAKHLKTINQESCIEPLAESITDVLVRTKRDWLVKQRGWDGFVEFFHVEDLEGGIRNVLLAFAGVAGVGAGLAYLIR
Mcl1 Bid PPI – Mcl-1/Bid interaction inhibition | TR-FRET Mcl-1/Bid-Dy647 peptide binding, 1536-well | inhibition, % at 21.7 µM | Q07820 | actives 0.97% (n = 220,000);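 active means compounds that cut the binding signal by more than half at the single screening dose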;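 further: His-tagged Mcl-1 with europium anti-His antibody binding Bid BH3 peptide; 0% = Mcl-1 plus peptide wells and 100% = peptide-only wells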
BCLXL inh – inhibitors of human Bcl-xL; AID 2129; Q07817; GST-Bcl-xL / FITC-Bim BH3 peptide fluorescence polarization; inhibition, % at 10.9 µM; actives 0.7% (n = 320,000);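 active means inhibition above the mean of all tested compounds plus 3 SD, cutoff set per campaign, cut at about 30% in these data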;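 further: 0% = DMSO wells and 100% = unlabeled Bim-BH3 peptide competitor; inhibitors lower millipolarization by displacing the labeled peptide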
Target sequence (Q07817 whole entry, looked up): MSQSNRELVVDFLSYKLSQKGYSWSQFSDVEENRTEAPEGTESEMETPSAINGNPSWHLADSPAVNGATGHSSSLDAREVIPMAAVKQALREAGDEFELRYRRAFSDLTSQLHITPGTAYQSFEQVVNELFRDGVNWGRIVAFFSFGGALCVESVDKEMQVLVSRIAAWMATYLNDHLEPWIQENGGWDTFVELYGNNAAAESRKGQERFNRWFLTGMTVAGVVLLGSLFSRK
MCL1-BIM inh – MCL1-BIM-BH3 interaction inhibition (human); Q07820; AID 2057; actives 0.68% (n = 320,000); inhibition, % at 10.9 µM; GST-MCL1 / FITC-Bim-BH3 fluorescence polarization;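 active means inhibition above the mean inhibition of all tested compounds plus 3 SD, set per campaign, cut at about 40% in these data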;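 further: 0% = DMSO wells and 100% = unlabeled Bim-BH3 peptide control; higher means more loss of mP so more displacement of Bim peptide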
Mcl1-Noxa inh – disrupts binding of human Mcl-1 to Noxa peptide | TR-FRET Mcl-1/Noxa peptide binding, 2 h | inhibition, % at 21.7 µM | AID 1022 | actives 1.5% (n = 220,000) | Q07820;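 active means compounds that cut the protein-peptide binding signal by more than 50% relative to plate controls in a single-dose test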;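 further: His-tagged Mcl-1 with rhodamine Noxa BH3 peptide and terbium anti-His antibody; 0% = Mcl-1 plus Noxa peptide wells and 100% = peptide-only wells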
GLD-1 TGE inh – GLD-1-TGE RNA interaction inhibition (C. elegans); inhibition, % at 5.96 µM; purified GLD-1 + fluorescein TGE RNA, fluorescence polarization; actives 0.44% (n = 320,000); AID 2280;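 active means percent inhibition above a per-plate cutoff, the plate mean of test compounds plus 3 SD, cut at about 30% in these data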;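 further: 0% = DMSO wells with GLD-1 and probe and 100% = wells lacking GLD-1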
* = called active by the depositor. Rows were chosen to be rich in hits. Some 2.3% of all compounds tested hit in one or more screens of this group.

COc1ccc(C(=O)NNC(=O)CN2CCC(n3nnc4cc(C(F)(F)F)ccc43)CC2)cc1 was read as Bim-Mcl-1 -2, Mcl1 Bid PPI 0, BCLXL inh 4, MCL1-BIM inh 5, Mcl1-Noxa inh 52* and GLD-1 TGE inh 2.
For COc1ccc([C@H]2CC(=O)C=C(c3cccc4c3Oc3ccccc3S4)C2)cc1OC the results were BCLXL inh 2, MCL1-BIM inh -3 and GLD-1 TGE inh 2.
Screening O=C1N=c2ccccc2=C1c1c(O)n(-c2cccc(F)c2)[nH]c1=O returned Bim-Mcl-1 -10, Mcl1 Bid PPI 73*, BCLXL inh 15, MCL1-BIM inh 23, Mcl1-Noxa inh 102* and GLD-1 TGE inh 0.
CCOc1ncccc1C(=O)OCC(=O)Nc1cc(C(C)(C)C)ccc1OC was read as GLD-1 TGE inh 8.
`O=c1[nH]c(CSc2ncccn2)nc2c1cnn2-c1ccccc1` gave Bim-Mcl-1 -7, Mcl1 Bid PPI -19, BCLXL inh 4, MCL1-BIM inh 6, Mcl1-Noxa inh 58* and GLD-1 TGE inh -6.
For O=C1NC(=O)/C(=C/c2ccc(-c3cc(C(=O)O)ccc3Cl)o2)S1 the results were BCLXL inh 21, MCL1-BIM inh 42* and GLD-1 TGE inh 3.
O=C(COC(=O)c1ccco1)NCc1ccc2c(c1)OCO2 was read as Mcl1 Bid PPI -19, BCLXL inh 0, MCL1-BIM inh 2, Mcl1-Noxa inh 13 and GLD-1 TGE inh -4.
Screening O=C(Nc1nnc(-c2cccs2)s1)c1cccc(F)c1 returned Bim-Mcl-1 0, Mcl1 Bid PPI 6, BCLXL inh -2, MCL1-BIM inh -1, Mcl1-Noxa inh 13 and GLD-1 TGE inh 8.
COc1cccc(CN2CC(C(=O)NCCCn3cccn3)CCC2=O)c1 (stereo not drawn) was read as BCLXL inh 1, MCL1-BIM inh 0 and GLD-1 TGE inh 3.
For O=[N+]([O-])c1ccc(-c2nn(-c3ccccc3)cc2/C=N/n2c(-c3ccncc3)n[nH]c2=S)cc1 the results were Mcl1 Bid PPI -60, BCLXL inh -11, MCL1-BIM inh -10, Mcl1-Noxa inh 52* and GLD-1 TGE inh 10.
COc1cc(NC(=O)c2ccccc2)c(OC)cc1NC(=O)CN1C(=O)NC2(CCCCC2)C1=O was read as BCLXL inh -5, MCL1-BIM inh -18 and GLD-1 TGE inh 2.
For C=CCN1C(=O)[C@]2(c3ccccc31)C1CCCC=C1C(C#N)=C(N)C2(C#N)C#N (stereo partly drawn) the results were Bim-Mcl-1 -1, Mcl1 Bid PPI -16, BCLXL inh -5, MCL1-BIM inh -6, Mcl1-Noxa inh 10 and GLD-1 TGE inh -1.
Screening O=[N+]([O-])c1ccccc1N/N=C\c1ccccc1Cl returned Bim-Mcl-1 -1, Mcl1 Bid PPI 3, BCLXL inh 5, MCL1-BIM inh -1, Mcl1-Noxa inh 16 and GLD-1 TGE inh 8.
`Cc1ccc(-c2nc(C#N)c(N3CCC(C(N)=O)CC3)o2)cc1` gave BCLXL inh 4, MCL1-BIM inh -2 and GLD-1 TGE inh -1.
CN(C)c1ccc(NC(=O)CCN2C(=O)c3cccc([N+](=O)[O-])c3C2=O)cc1 was read as BCLXL inh -5, MCL1-BIM inh -15 and GLD-1 TGE inh -5.
`Cn1c(=O)c2[nH]c(CN(Cc3ccccc3)Cc3ccccc3)nc2n(C)c1=O` gave Bim-Mcl-1 2, Mcl1 Bid PPI -7, BCLXL inh -4, MCL1-BIM inh -2, Mcl1-Noxa inh -18 and GLD-1 TGE inh 34*.
For Cc1ccc2[nH]c3c(c2c1)CN(C(=O)CN1CCN(C(=O)c2ccco2)CC1)CC3 the results were Mcl1 Bid PPI -36, BCLXL inh 48*, MCL1-BIM inh 30, Mcl1-Noxa inh 11 and GLD-1 TGE inh 32*.
`CCCCC1=CC2=CC(=O)C(C)(OC(=O)CC)C(=O)C2=CO1` (stereo not drawn) gave BCLXL inh 18, MCL1-BIM inh 32 and GLD-1 TGE inh 37*.
For C/C(N)=C(/C#N)C(=O)CSc1nnc(Nc2ccccc2)s1 the results were Bim-Mcl-1 0, Mcl1 Bid PPI 7, BCLXL inh -10, MCL1-BIM inh -7, Mcl1-Noxa inh 16 and GLD-1 TGE inh -4.
`Cc1cc(C)cc(NC(=O)Oc2ccccc2N2CCCCC2)c1` gave Mcl1 Bid PPI -39, BCLXL inh -2, MCL1-BIM inh -2, Mcl1-Noxa inh 51* and GLD-1 TGE inh 1.
For CCCCOc1ccc2c(c1)C(=O)c1cc(O)ccc1-2 the results were Bim-Mcl-1 0, Mcl1 Bid PPI -13, BCLXL inh 5, MCL1-BIM inh 9, Mcl1-Noxa inh 21 and GLD-1 TGE inh 139*.
`CC1(OC(=O)c2ccco2)C(=O)C=C2C=C(c3ccsc3)OC=C2C1=O` (stereo not drawn) gave BCLXL inh 14, MCL1-BIM inh 31 and GLD-1 TGE inh 24.
O=C(/C=C/c1ccc(O)cc1)c1ccccc1 was read as Mcl1 Bid PPI -28, BCLXL inh 1, MCL1-BIM inh -2, Mcl1-Noxa inh -7 and GLD-1 TGE inh -11.
`O=C1c2ccccc2C(=O)N1CN(C(=O)COc1ccc(Cl)cc1Cl)c1cccc(F)c1` gave Bim-Mcl-1 92*, Mcl1 Bid PPI -13, BCLXL inh 0, MCL1-BIM inh -3, Mcl1-Noxa inh 6 and GLD-1 TGE inh -3.
`Cc1ccc(-c2ccc(=O)n(CC(=O)NCCN(CC(C)C)CC(C)C)n2)cc1` gave BCLXL inh 1, MCL1-BIM inh -1 and GLD-1 TGE inh -2.
`CCOc1ccc(N2C(=O)/C(=C\c3ccc(O)c(OC)c3)S(=O)(=O)C2c2cccc([N+](=O)[O-])c2)cc1` (stereo not drawn) gave Bim-Mcl-1 2, Mcl1 Bid PPI 34, BCLXL inh 0, MCL1-BIM inh 1, Mcl1-Noxa inh 72* and GLD-1 TGE inh 2.
Screening COc1cccc(C(=O)NCc2ccc3c(c2)cc(C)n3C)c1 returned Bim-Mcl-1 -3, Mcl1 Bid PPI -40, BCLXL inh 12, MCL1-BIM inh 10, Mcl1-Noxa inh -3 and GLD-1 TGE inh 24.
`CCC(C)(C)NC(=O)C(c1ccc(OC)cc1)N(C(=O)CCC(=O)Nc1cc(C)on1)c1cc(OC)ccc1OC` (stereo not drawn) gave BCLXL inh -1, MCL1-BIM inh -5 and GLD-1 TGE inh 4.
Screening NC(=O)c1cc[n+](Cc2ccccc2Cl)cc1 returned BCLXL inh 3, MCL1-BIM inh -3 and GLD-1 TGE inh 7.
COc1ccc(N=C2NC(=O)/C(=C\C=C\c3ccco3)S2)cc1 was read as Bim-Mcl-1 6, Mcl1 Bid PPI -36 and Mcl1-Noxa inh 82*.
COc1ccc(-c2noc(CNS(=O)(=O)c3ccc(NC(C)=O)cc3)n2)cc1OC was read as BCLXL inh 2, MCL1-BIM inh 1 and GLD-1 TGE inh 2.
Screening C[C@](N)(Cc1ccc(O)c(O)c1)C(=O)O returned Bim-Mcl-1 5, Mcl1 Bid PPI -22 and Mcl1-Noxa inh 14.

Source: PubChem BioAssay
